Measurements: publication PMC7819943, “Rice protein-binding microarrays: a tool to detect cis-acting elements near promoter regions in rice”
In all, about 35,000 sequences were measured (“fluorescence intensity (a.u.)”: median about 10,000, highest 2% from about 52,000 on). Shown is part of a subset that was picked to be rich in the highest values.

Biological target: T1, OsWOX13 (Oryza sativa, UniProt Q5QMM3 1-267)
T1 sequence: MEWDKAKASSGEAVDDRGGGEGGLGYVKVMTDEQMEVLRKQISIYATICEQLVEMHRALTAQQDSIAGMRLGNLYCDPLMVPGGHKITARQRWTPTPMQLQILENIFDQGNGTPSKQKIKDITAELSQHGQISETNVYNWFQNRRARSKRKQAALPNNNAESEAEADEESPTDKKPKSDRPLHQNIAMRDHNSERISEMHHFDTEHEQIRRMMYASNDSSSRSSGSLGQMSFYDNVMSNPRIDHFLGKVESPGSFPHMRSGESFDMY
Assay: protein-binding microarray (RPBM); PBS, 2% BSA, 51.3 ng/ul salmon testes DNA, 50 uM zinc acetate, 200 nM TF, 25 C, 1 h; high values mean tight binding
Settings: protein: recombinant; tags: N-terminal polyhistidine and DsRed monomer fusion (pET32a); label: CyDye5-dUTP incorporated in the synthesized complementary strand; 3' TTTTT single-stranded linker to array surface; dsDNA, one strand shown
Outline: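 The binding signal is fluorescence intensity per array feature (arbitrary units). Readings came from an Axon 4000B scanner after a washed, 2% BSA-blocked, double-stranded custom Agilent array had been incubated for 1 h at 25 °C with 200 nM protein and 50 µM zinc acetate. The protein was a Ni–NTA-purified transcription factor fused N-terminally to polyhistidine and DsRed, expressed in E. coli BL21-CodonPlus.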

Compared with “AATAACTAATTGTACATATTACGACTAATTTGCGAGATGACGGAGTCACCTAGTGCAG”, “TCTAATTACTTATTAATTAATTGATTTAATTAAATTAATCCGGAGTCACCTAGTGCAG” is higher in binding signal: 35000 fluorescence intensity (a.u.) for the first, 40400 fluorescence intensity (a.u.) for the second.

Compared with “ATCAATCACTACTGCATATTACTATAATCTCCTCTATACTCGGAGTCACCTAGTGCAG”, “CTAGATTTATAATTAAATAAATTATTATAATATATAACTCCGGAGTCACCTAGTGCAG” is higher in binding signal: 5200 fluorescence intensity (a.u.) for the first, 42700 fluorescence intensity (a.u.) for the second.

Compared with “CCGCACCTAAATTGATTGATTATTAATTTAACTGCCGCTCCGGAGTCACCTAGTGCAG”, “AATAACTAATTGCATAGATTGTGACTAATTTGCGATGCGACGGAGTCACCTAGTGCAG” is lower in binding signal: 65500 fluorescence intensity (a.u.) for the first, 55200 fluorescence intensity (a.u.) for the second.

Compared with “TTTGCCGCTGAGTAATTAAATTGTCTACTTACAAATCCTCCGGAGTCACCTAGTGCAG”, “TCAATTGATTATTACTGCCGCTTACTGTCTCCTCTACTGCCGGAGTCACCTAGTGCAG” is higher in binding signal: 3590 fluorescence intensity (a.u.) for the first, 53300 fluorescence intensity (a.u.) for the second.

Compared with “AAAATAACTAATTGCACAGATTGTGACTAATTTGCGAGACCGGAGTCACCTAGTGCAG”, “CAGGACTAATTGGGGTTGCAAACTGGGACTACAAACTACTCGGAGTCACCTAGTGCAG” is lower in binding signal: 34900 fluorescence intensity (a.u.) for the first, 28300 fluorescence intensity (a.u.) for the second.

Compared with “ACAAAACCAACTAATTAGGCAGGCAGCCATTTACCTCCATCGGAGTCACCTAGTGCAG”, “AACTAATTAATTTATTGGCAGGCACTGGCCTACCAAACCTCGGAGTCACCTAGTGCAG” is higher in binding signal: 5480 fluorescence intensity (a.u.) for the first, 53100 fluorescence intensity (a.u.) for the second.

Going from “AAAACAGTTTGATTAGCTTTCTGTCGAATCTGTCATGCATCGGAGTCACCTAGTGCAG” to “TTCTGATTAGTTACAACTTGAGTTCACTATTGTCATGATACGGAGTCACCTAGTGCAG”, the binding signal rises from 16500 fluorescence intensity (a.u.) to 37200 fluorescence intensity (a.u.).

Going from “GACAAGATCAGTCCTAATTATATATATGTTTTACCTTCTACGGAGTCACCTAGTGCAG” to “TGCAATAAATTATAGATGACTGAACATTTACACTCTACAGCGGAGTCACCTAGTGCAG”, the binding signal rises from 4490 fluorescence intensity (a.u.) to 15300 fluorescence intensity (a.u.).

Going from “CATAACTAATTAGTAACACAAAGAATATTGATTAGATGATCGGAGTCACCTAGTGCAG” to “CGCTAAAATTAAAAGTTTGATTGAAATTAGAACGATGTAACGGAGTCACCTAGTGCAG”, the binding signal falls from 43100 fluorescence intensity (a.u.) to 30300 fluorescence intensity (a.u.).

First: TTAAAATTAAACTTTTGCAGTCTTTCTAATTTGCCTCCTCCGGAGTCACCTAGTGCAG
Second: ACTGAACAAATTGAGCATGGTGTATATGTCACATTTTCTACGGAGTCACCTAGTGCAG
The binding signal of the first is lower: 5220 fluorescence intensity (a.u.) for the first, 6220 fluorescence intensity (a.u.) for the second.

First: TACATACAAGTTACAGTGTAATTACACTACGATTGTACTACGGAGTCACCTAGTGCAG
Second: TTGCACTGATTTTGTAACTTAAGGGATACGTCGTATCCGGCGGAGTCACCTAGTGCAG
The binding signal of the first is lower: 3630 fluorescence intensity (a.u.) for the first, 6500 fluorescence intensity (a.u.) for the second.

First: AGCCACGCAATCAATTAAATAATTAAGATAGGTACACGTGCGGAGTCACCTAGTGCAG
Second: CATATGACCAGTTTAACTGCCATCATGCAGACACACAGGACGGAGTCACCTAGTGCAG
The binding signal of the first is higher: 26400 fluorescence intensity (a.u.) for the first, 3410 fluorescence intensity (a.u.) for the second.

Going from “ATATAAATCAAATTTACAACTTTGCTGTAGCTATAATTTGCGGAGTCACCTAGTGCAG” to “CATATGATTAATTAAAATTTTATCATTTAGAACTTGAAAACGGAGTCACCTAGTGCAG”, the binding signal rises from 7160 fluorescence intensity (a.u.) to 34800 fluorescence intensity (a.u.).

Compared with “GATGAAGATTGATATTACCTGCGGCCGCCGGCGCCGCTGTCGGAGTCACCTAGTGCAG”, “GCATAACTAATTGTTGTTGCACATATTTTCTTTATAAAGCCGGAGTCACCTAGTGCAG” is higher in binding signal: 7110 fluorescence intensity (a.u.) for the first, 15500 fluorescence intensity (a.u.) for the second.

Compared with “AATGGGAACTAATGGGCCGGATTGACTACTTTGCTACATTCGGAGTCACCTAGTGCAG”, “TAGGTGACAGTTTATTTAATGCTATTGACACTATTCTAGCCGGAGTCACCTAGTGCAG” is higher in binding signal: 3240 fluorescence intensity (a.u.) for the first, 8640 fluorescence intensity (a.u.) for the second.

Compared with “CCGCACTCTATTATTGTATTGATTAGCTTGTGTCATTCGCCGGAGTCACCTAGTGCAG”, “TTAATTAATTGCTAATTACACTAATTAATTTATTGATAGCCGGAGTCACCTAGTGCAG” is higher in binding signal: 20500 fluorescence intensity (a.u.) for the first, 65200 fluorescence intensity (a.u.) for the second.

Going from “ATAACTTTTAATTTAAGCTAATTTTATTTCTGCCGGACATCGGAGTCACCTAGTGCAG” to “CACATAATTGAACTGCTAATTTTATTCTAGTCGGAAGCACCGGAGTCACCTAGTGCAG”, the binding signal rises from 19600 fluorescence intensity (a.u.) to 54600 fluorescence intensity (a.u.).

First: GTGATTGGGCTATTTGTAATGTTCAGATGGTGAACTGTGCCGGAGTCACCTAGTGCAG
Second: CATTATTGATTGATTGATTCGCAGATTCGCCGCTGCCACCCGGAGTCACCTAGTGCAG
The binding signal of the first is lower: 27600 fluorescence intensity (a.u.) for the first, 57200 fluorescence intensity (a.u.) for the second.

First: TATTGATTAAATTTAATTTATAGATAGACTAATATTTTACCGGAGTCACCTAGTGCAG
Second: ATTATTTGTGATTTGATTGCTAGTGATTTGAACTAATGGCCGGAGTCACCTAGTGCAG
The binding signal of the first is lower: 29800 fluorescence intensity (a.u.) for the first, 64300 fluorescence intensity (a.u.) for the second.

Compared with “GCCTAATTAATCCGTCATTAGCAAATGTTTATTGTAGCACCGGAGTCACCTAGTGCAG”, “GCTGACAGGGACAATCGGATGGAGCAGAATGTCTGAACGTCGGAGTCACCTAGTGCAG” is lower in binding signal: 38200 fluorescence intensity (a.u.) for the first, 11000 fluorescence intensity (a.u.) for the second.

Compared with “TTTGATCAAAATCAAAACGTCTTATAACCTGAAACGGAGGCGGAGTCACCTAGTGCAG”, “GCTAATTAAGTCCATTGCACATAGATCGATATGTGTACACCGGAGTCACCTAGTGCAG” is higher in binding signal: 4210 fluorescence intensity (a.u.) for the first, 27700 fluorescence intensity (a.u.) for the second.
